Pf growth 96h: inhibits malaria parasite growth, 96 h | P. falciparum luciferase reporter growth, 96 h | Potency, µM (titrated, usually from 28.7 µM), for inactives: at the highest dose activity change, negative = inhibition, hits mostly inhibitors | hit rate 6.9% among 320,000; active = well fitted inhibition curve with a large enough effect; inconclusive = small, poorly fitted or top-dose-only effect, or another doubt; inactive = no such curve, though single readings can be large or run the other way; also: potency is read from the fitted curve at half-maximal effect; % is scaled to controls: 0 for no effect and ±100 for the full control effect
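Readout is luminescence from an integrated firefly luciferase in P. falciparum. Red cells, 2% hematocrit and 0.05% parasitemia final, were cultured with compound through two parasite generations (96 hours) at 37 C, 5% CO2.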
NS1 function inh: blocks influenza NS1 protein function | Potency, µM (titrated, usually from 46.1 µM), inactives show top-dose activity, positive = more growth | hit rate 0.4% among 270,000 | AID 2326; also: potency is read from the fitted curve at half-maximal effect; actives are rising curves; nearly all actives have a fitted effect of over 50% in size
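A cell-based growth assay was used: compounds that relieve NS1-induced slow growth of budding yeast raise OD600. Assay medium was yeast nitrogen base with ammonium sulphate and -URA supplement, pH 6.0, with 2% galactose.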
SARS PLP yeast: SARS-CoV PLP inhibition in yeast; S. cerevisiae expressing SARS-CoV PLpro, growth rescue; Potency, µM (top dose mostly 32.9 µM), inactives show top-dose activity, positive = growth rescue, hits mostly activators; hit rate 0.19% among 330,000; also: potency is read from the fitted curve at half-maximal effect; 0% is about no effect; nearly all actives have a fitted effect of over 55% in size
Shiga toxin inh: Shiga toxin inhibition | Vero cells, Shiga toxin protein synthesis inhibition reporter | inhibition, % at 38.7 µM | hit rate 9.2% among 290,000 | AID 2315; in the data active = inhibition mostly above about 28%, no sharp cut-off; inactive = mostly below about 43%; also: 0% is about no effect
Cycloheximide cs: affects cycloheximide protein synthesis inhibition readout, counter-screen. hit rate 12% among 300,000. cell reporter, cycloheximide protein synthesis inhibition counterscreen. AID 2314. max response, %; in the data active = max response mostly above about 13%, no sharp cut-off; inactive = mostly below about 14%; also: read at 38.3 µM for the half of the compounds with a filed dose; 0% is about no effect
Pf growth 48h: inhibits P. falciparum growth in the first generation, 48 h; P. falciparum luciferase growth in erythrocytes, 48 h; Potency, µM (top dose mostly 28.7 µM), inactives show at the highest dose activity change, negative = inhibition, hits mostly inhibitors; hit rate 5.9% among 310,000; AID 504832; active = well fitted inhibition curve with a large enough effect; inconclusive = small, poorly fitted or top-dose-only effect, or another doubt; inactive = no such curve, though single readings can be large or run the other way; also: potency is read from the fitted curve at half-maximal effect; % is scaled to controls: 0 for no effect and ±100 for the full control effect
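Cell-based growth assay: transgenic P. falciparum expressing firefly luciferase, cultured in red cells within RPMI 1640 containing 0.5% w/v Albumax, 24 mM bicarbonate and gentamycin. A drop in luciferase activity indicates inhibition.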
* marks the source's active call; other numbers are inactive results; [ ] = dose if it differs, or a comment. Most compounds without a hit are left out; they make up all but 21% or so of the library. Unless noted, calls follow the shape of the full dose curve.

For O=C(Nc1sc2c(c1C(=O)O)CCCCC2)c1ccccc1 the results were Pf growth 96h inconclusive, NS1 function inh -47%, SARS PLP yeast -5%, Shiga toxin inh 104*, Cycloheximide cs 42* and Pf growth 48h -1%.
CCn1c2ccc(F)cc2c2nnc(NN)nc21 was read as Pf growth 96h 3.7µM*, NS1 function inh 11%, SARS PLP yeast 10%, Shiga toxin inh -9, Cycloheximide cs -1 and Pf growth 48h inconclusive.
`CCOC(=O)CNC(=O)CSc1nnc(NC(=O)c2ccc3c(c2)OCO3)s1` gave Pf growth 96h 104%, NS1 function inh 0%, SARS PLP yeast 2%, Shiga toxin inh 22*, Cycloheximide cs 12* and Pf growth 48h inconclusive.
`CN(CCCCN1CCOCC1)Cc1nc(-c2ccc3c(c2)OCO3)no1` gave Pf growth 96h 13%, NS1 function inh 0%, SARS PLP yeast 1%, Shiga toxin inh 20, Cycloheximide cs 9.5* and Pf growth 48h 35%.
`CN(C)c1ccc(/C=N/NC(=O)c2ccc3c(c2)OCCO3)cc1` gave Pf growth 96h 24%, NS1 function inh -65%, SARS PLP yeast -9%, Shiga toxin inh 48*, Cycloheximide cs 34* and Pf growth 48h 11%.
For C[C@H](NS(=O)(=O)c1ccc(F)cc1)C(=O)OCC(=O)c1c(N)n(C)c(=O)n(C)c1=O the results were SARS PLP yeast 5%.
Cn1c(Cn2nnc3ccccc32)nnc1SCC(=O)Nc1nccs1 was read as Pf growth 96h 40%, NS1 function inh -2%, SARS PLP yeast 13%, Shiga toxin inh -3, Cycloheximide cs 5 and Pf growth 48h -7%.
`CCn1c2ccccc2c2cc(NC(=O)CN(C)CC(=O)Nc3ccc(N4CCOCC4)cc3)ccc21` gave Pf growth 96h 15µM*, NS1 function inh -16%, SARS PLP yeast -2%, Shiga toxin inh 1, Cycloheximide cs -5 and Pf growth 48h -17%[1.15 µM].
COc1cc(/C=C/C(=O)OCC(=O)c2ccc[nH]2)cc(OC)c1OC was read as SARS PLP yeast -1%.
`Cc1ccc(S(=O)(=O)N2CCOCC2)cc1NC(=O)COC(=O)c1cc(=O)c2ccccc2o1` gave Pf growth 96h 0%, NS1 function inh 10%, SARS PLP yeast 22%, Shiga toxin inh -4, Cycloheximide cs -2 and Pf growth 48h 0%.
CCC1CCCCN1C(=O)COc1c(Br)cc(Br)c2cccnc12 (stereo not drawn) was read as Pf growth 96h inconclusive, NS1 function inh -5%, SARS PLP yeast 0%, Shiga toxin inh -7, Cycloheximide cs -2 and Pf growth 48h inconclusive.
Screening COc1ccccc1Cn1nnc2c(=O)[nH]c(C3CCN(C(=O)c4ccccc4Cl)CC3)nc21 returned Pf growth 96h 3%, NS1 function inh 2%, SARS PLP yeast -6%, Shiga toxin inh -9, Cycloheximide cs -5 and Pf growth 48h 9.3µM*.
Screening CC(C)NC(=O)c1ccc(COCC(F)(F)C(F)F)cc1 returned Pf growth 96h 13µM*, NS1 function inh 0%, SARS PLP yeast -15%, Shiga toxin inh 19 and Cycloheximide cs 22.
`Cc1[nH]c2ccccc2c1/C=N/O` gave Pf growth 96h 0%, NS1 function inh 9%, SARS PLP yeast 1%, Shiga toxin inh -14, Cycloheximide cs 1 and Pf growth 48h 13%.
CC1COc2ccccc2N1C(=O)c1ccc(Cl)cc1 (stereo not drawn) was read as Pf growth 96h 32%, NS1 function inh -5%, SARS PLP yeast 0%, Shiga toxin inh 9, Cycloheximide cs -4 and Pf growth 48h 8%.
`C#CCOCCOCCOCCNc1nc(N2CCN(C(=O)C([C@@H](C)O)n3cc([C@@H](N)CCCCN)nn3)CC2)nc(N2CCN(C(=O)[C@H](CCCCN)n3cc([C@@H](N)CC(N)=O)nn3)CC2)n1` (stereo partly drawn) gave SARS PLP yeast 0%.
For Cn1c(CC(=O)NNC(=O)c2cccnc2)nc2ccccc21 the results were Pf growth 96h 6%, SARS PLP yeast -6% and Pf growth 48h 1%.
For CC(C)(C)C1=Nn2c(nnc2C2CCCCC2)SC1 the results were NS1 function inh -9%, SARS PLP yeast 3%, Shiga toxin inh -2, Cycloheximide cs 0 and Pf growth 48h inconclusive.
Screening C[n+]1cc[nH]c1SCC(=O)c1ccc(Cl)cc1 returned Pf growth 96h 0%, NS1 function inh 4%, SARS PLP yeast -1%, Shiga toxin inh 63, Cycloheximide cs 31* and Pf growth 48h 47%.
For COc1cccc(NC(=O)CCN2C(=O)c3ccccc3Sc3ncccc32)c1 the results were Pf growth 96h 2.9µM*, NS1 function inh 9%, SARS PLP yeast -5%, Shiga toxin inh -5, Cycloheximide cs -1 and Pf growth 48h -16%.
Cc1cc(C)n(-c2c(C)[nH]c3ccccc23)n1 was read as Pf growth 96h 9.3µM*, SARS PLP yeast 0%, Shiga toxin inh -6, Cycloheximide cs 4 and Pf growth 48h inconclusive.
`CC(C)(CN)SCc1ccccc1` gave NS1 function inh 8%.
Screening Cc1ccccc1C(=O)NNC(=O)c1ccc(Br)cc1 returned Pf growth 96h -14%, SARS PLP yeast -2%, Shiga toxin inh 84*, Cycloheximide cs 42* and Pf growth 48h 161%.
For O=C(Nc1nc2ccccc2[nH]1)c1ccc(F)c(S(=O)(=O)N2CCOCC2)c1 the results were Pf growth 96h 92%, NS1 function inh -3%, SARS PLP yeast 8%, Shiga toxin inh 44*, Cycloheximide cs 50* and Pf growth 48h 71%.
`Clc1ccc2oc(-c3ccccc3)nc2c1` gave Pf growth 96h 98%, NS1 function inh 6%, SARS PLP yeast -3%, Shiga toxin inh 107*, Cycloheximide cs 46* and Pf growth 48h 173%.
`O=C(N/N=C/c1ccc(Cl)c([N+](=O)[O-])c1)c1ccc2nc[nH]c2c1` gave Pf growth 96h inconclusive, NS1 function inh 1%, SARS PLP yeast -3%, Shiga toxin inh -3, Cycloheximide cs -7 and Pf growth 48h 3.3µM*.
`CSc1ncccc1C(=O)Nc1cc(C)ccn1` gave Pf growth 96h 35%, NS1 function inh -7%, SARS PLP yeast -7%, Shiga toxin inh 18, Cycloheximide cs 11* and Pf growth 48h 27%.

Assay outcomes (PubChem)
